Reference: PubChem BioAssay AID492998 (Southern Research Specialized Biocontainment Screening …, 2010)
Out of some 2,300 compounds screened, about 550 (24%) were called active. The rule behind the calls is not given here. Only a sample is shown. Results with a measured potency or affinity are listed apart.

Assay: Vero E6 cell cytotoxicity, dose response, cytotoxicity control for non-replicating M. tuberculosis project, secondary assay (AID 492998);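 note: 100% = vehicle-treated cells and 0% = background wells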
Details: series mostly up to 20 µM; viability: at the top concentration

| SMILES | viability |
| --- | --- |
| CC(C)=CC1C(C(=O)Nc2ccc(Br)cn2)C1(C)C (stereo not drawn) | 82.3% (inactive) |
| O=C(NCCCN1CCOCC1)c1c(O)c2cc(Br)cc(Br)c2[nH]c1=O | 77.8% (inactive) |
| COc1ccc(C(CCNCc2ccc(OC(C)C)cc2)C(C)C)cc1 (stereo not drawn) | 76.2% (inactive) |
| COc1ccc(C(C)NC(=O)CCc2ccccc2)cc1 (stereo not drawn) | 108% (inactive) |
| CCOC(=O)CN1NC2(CCC(C)CC2)NC1=S (stereo not drawn) | 92.4% (inactive) |
| COc1ccc(COC(=O)CCNC(=O)c2ccc(Cl)cc2)cc1 | 103% (inactive) |
| COc1ccc(-c2[nH]ncc2CN2CCCCCCC2)c(OC)c1 | 102% (inactive) |
| Sc1oc(-c2ccccc2)cc1C=Nc1ccccc1 | 90.2% (inactive) |
| CCOC(=O)c1c(-c2ccccc2)csc1NC(=O)CCN1CCOCC1 | 90.4% (inactive) |
| CN1c2ccsc2/C(=N/Nc2ccccc2)CS1(=O)=O | 89.2% (inactive) |
| CCOC(=O)CNC(=O)CNC(=O)c1nn(-c2ccc(OC)c(Cl)c2)c(=O)c2ccccc12 | 98.3% (inactive) |
| O=C(O)c1ccccc1C(=O)NNc1ccc(F)cc1 | 101% (inactive) |
| CCOC(=O)c1ccc(NC2=CC(=O)C(=O)c3ccccc32)cc1 | 99.2% (inactive) |
| CCOC(=O)COc1cc(O)c2c(=O)cc(-c3ccccc3)oc2c1 | 101% (inactive) |
| CCOC(=O)CCNC(=O)c1ccc2nc(C3CCCCC3)oc2c1 | 103% (inactive) |
| O=C(Nc1ccc(Cl)cn1)C1COc2ccccc2O1 (stereo not drawn) | 104% (inactive) |
| COC(=O)COc1ccc2cc(-c3ccc(OC)cc3)c(=O)oc2c1 | 101% (inactive) |
| COC(=O)CN(C#N)c1nc(N(C)C)nc(N(C)C)n1 | 95.9% (inactive) |
| CC(/C=C/c1ccccc1F)=N\NC(=O)c1ccccc1 | 78.2% (inactive) |
| Cc1ccc(NC(=S)C2=C(O)c3sccc3N(C)S2(=O)=O)cc1 | 108% (inactive) |
| Cc1ccc(OCC(=O)N2CCCc3ccccc32)cc1 | 93.3% (inactive) |
| Cc1ccc(NC(=O)CO/N=C/c2ccc(N(C)C)cc2)cc1 | 96.9% (inactive) |
| COc1ccc(C(=O)C=CNNC(=O)c2ccc(Cl)cc2)cc1 | 72% (inactive) |
| Cc1ccc(C(=O)C=CNNC(=O)c2ccccc2)cc1 | 102% (inactive) |
| O=C(COc1ccc(F)cc1)Nc1ccc2c(c1)OCCO2 | 92.4% (inactive) |

| SMILES | viability |
| --- | --- |
| Cc1ccc(-n2cc(CNCCn3nc(C)cc3C)c(-c3ccc(F)cc3)n2)cc1 | 77.2% (inactive) |
| Cc1ccc(-n2cc(CNCCc3cscn3)c(-c3ccc(F)cc3)n2)cc1 | 72.5% (inactive) |
| COc1ccc(OCc2n[nH]c(=S)o2)cc1 | 95.9% (inactive) |
| Cc1cccc(NC(=O)CO/N=C/c2ccc3c(c2)OCO3)c1 | 116% (inactive) |
| CCc1nnc(NC(=O)CN2CCN(Cc3ccc(F)cc3)CC2)s1 | 91.9% (inactive) |
| COC(=O)COc1ccc2c(=O)c(-c3ccccc3)coc2c1 | 107% (inactive) |
| c1ccc2cc(OCCCn3ccnc3)ccc2c1 | 99.2% (inactive) |
| C=CCc1cc(Cl)ccc1OCCCn1ccnc1 | 89% (inactive) |
| CC(C)COc1ccc(C(=O)CCN2CCCCC2)cc1 | 97.1% (inactive) |
| CC(NC(=O)OCc1ccccc1)c1ccccc1 (stereo not drawn) | 86% (inactive) |
| CCCCOc1ccc(NC(=O)CN2CCN(Cc3ccccc3)CC2)cc1 | 92.7% (inactive) |
| Cc1ccc(NC(CC(=O)c2ccccc2)C(=O)O)cc1Cl (stereo not drawn) | 111% (inactive) |
| COc1ccc2cc(C(=O)NCc3ccccc3CN3CCCC3)ccc2c1 | 83.7% (inactive) |
| CC(CN1CCOCC1)OC(=O)c1ccc(Br)cc1 (stereo not drawn) | 79.2% (inactive) |
| COc1ccc(C(=O)CCN2CCCCCC2)cc1 | 78.6% (inactive) |
| CC(CN1CCOCC1)OC(=O)c1ccc2c(c1)OCCO2 (stereo not drawn) | 94% (inactive) |
| O=S(=O)(CCN1CCN(c2ccccn2)CC1)c1ccc(Cl)cc1Cl | 96% (inactive) |
| O=C(N[C@@H]1C[C@H]2CC[C@@H]1C2)c1ccco1 | 109% (inactive) |
| Cc1ccc(NCCC(=O)c2cccs2)cc1C | 83.6% (inactive) |
| O=C(OCn1nnc2ccccc2c1=O)c1ccc(N2CCOCC2)c([N+](=O)[O-])c1 | 90.7% (inactive) |
| CCOC(=O)C1=C(C)NC(=O)NC1c1ccc(-c2ccc(F)cc2)o1 (stereo not drawn) | 85.3% (inactive) |
| CCOC(=O)c1ccc(N=C2SC(C(=O)Nc3ccc(C(=O)O)cc3)CC(=O)N2Cc2cccs2)cc1 (stereo not drawn) | 94% (inactive) |
| O=c1oc2ccccc2nc1/C=C(\O)c1ccc(Br)cc1 | 107% (inactive) |
| O=C(CCN1CCCCCC1)c1ccccc1 | 92.9% (inactive) |
| O=C(CCSc1ccccc1)N1CCCC1 | 92.7% (inactive) |

| SMILES | viability |
| --- | --- |
| Cc1nnc(N/N=C/c2ccc(Br)cc2)n1N | 113% (inactive) |
| COCCSc1nnc(NC(=O)CCS(=O)(=O)Cc2ccccc2)s1 | 92.1% (inactive) |
| CCCCOc1ccc(CSCCN)cc1Cl | 105% (inactive) |
| CC(=O)c1ccc(NC(=O)C(Cc2ccccc2)n2cccc2)cc1 (stereo not drawn) | 97% (inactive) |
| Cc1ccccc1C(=O)NNc1ccc([N+](=O)[O-])cc1 | 103% (inactive) |
| Cc1ccc(NC(=O)ON=C2CCCC2)cc1 | 102% (inactive) |
| Cc1cc(C)n(-c2ccc(C(=O)Oc3ccc4c(c3)OCO4)cc2)n1 | 106% (inactive) |
| CCN(CC)CCSc1nnc2c3cc(C)ccc3n(Cc3ccccc3)c2n1 | 98.4% (inactive) |
| Cc1c(C(=O)NNC(=O)c2csc(N3CCOCC3)n2)oc2ccccc12 | 93.1% (inactive) |
| NC(=O)N/N=C/c1ccccc1OC(=O)c1cc2ccccc2oc1=O | 114% (inactive) |
| CCC(C)(C)NC(=O)c1ccc(Br)o1 | 110% (inactive) |
| O=C(Nc1ccccc1)c1ccc(Br)o1 | 96.5% (inactive) |
| CC(C)(C)OC(=O)N/N=C\c1ccc(OC(=O)c2ccco2)cc1 | 108% (inactive) |
| CC1(c2nnc(-c3ccccc3)o2)CC(c2ccc(Cl)cc2)=NO1 (stereo not drawn) | 102% (inactive) |
| Clc1ccc(OCCOCCN2CCc3ccccc3C2)c(Cl)c1 | 90.1% (inactive) |
| Cc1cc(C)n(-c2ccc(C(=O)OCC(=O)Nc3cc(Cl)ccc3[N+](=O)[O-])cc2)n1 | 106% (inactive) |
| COc1ccccc1/C=C/C=N/NC(=O)c1ccncc1 | 104% (inactive) |
| Cc1ccc(CN2CC(C(=O)OCc3ccccc3Cl)CC2=O)cc1 (stereo not drawn) | 98.3% (inactive) |
| Cc1ccc(C(=O)COC(=O)CCc2ccc(S(=O)(=O)N3CCCCC3)cc2)cc1 | 98.9% (inactive) |
| Cc1ccc(N2NC(=O)/C(=C/C=C/c3ccco3)C2=O)cc1C | 98.1% (inactive) |
| Cc1ccc(OCCCCn2ccnc2)c(Cl)c1 | 84.3% (inactive) |
| CC1(C)Oc2ccc(NC(=O)C3COc4ccccc4O3)cc2O1 (stereo not drawn) | 97.8% (inactive) |
| O=C(Oc1ccccc1Cl)c1ccc2c(=O)n3c(nc2c1)CCC3 | 95.4% (inactive) |
| CCOc1ncccc1C(=O)OCC(=O)N1CCc2ccccc21 | 98.4% (inactive) |
| C=CCOC(=O)c1ccc(-n2cnc(C)n2)nc1 | 102% (inactive) |

| SMILES | viability |
| --- | --- |
| O=C1CCC/C(=N/Nc2ccc(Cl)cc2)C1 | 96.4% (inactive) |
| CCc1nnc(N/N=C/c2c(F)cccc2Cl)n1N | 106% (inactive) |
| CCc1ccc(Cc2cnc(NC(=O)C3=NCCN3)s2)cc1 | 89.2% (inactive) |
| Cn1c(SCCOc2cccc(Cl)c2)nnc1-c1ccncc1 | 92.3% (inactive) |
| O=C(Oc1ccccc1)c1cccc(COC(=O)c2cnccn2)c1 | 92.2% (inactive) |
| O=S(=O)(c1ccc(Cl)c2ccccc12)N1CCCC1 | 90.6% (inactive) |
| c1ccc(-c2noc(CC3CCCCC3)n2)nc1 | 93.4% (inactive) |
| O=C(COc1ccc(Cl)cc1)Nc1ccc2[nH]ncc2c1 | 84.2% (inactive) |
| CCOC(=O)C(C)Oc1ccc(OCc2ccccc2)cc1 (stereo not drawn) | 85% (inactive) |
| CC(C)c1ccc(OCC(=O)NCc2ccccc2)cc1 | 98.7% (inactive) |
| Cc1cccc(NC(=O)c2ccc(OC3CSC3)cc2)c1 | 95.8% (inactive) |
| O=C(CCNc1ccc(Cl)cc1)c1cccs1 | 93.9% (inactive) |
| O=C(NNC(=O)c1cccs1)c1ccc(Br)o1 | 104% (inactive) |
| O=C(N/N=C/c1ccc([N+](=O)[O-])o1)c1ccc(NS(=O)(=O)c2cccs2)cc1 | 86.5% (inactive) |
| O=[N+]([O-])c1ccc(N2CCN(Cc3ccc([N+](=O)[O-])o3)CC2)cc1 | 87% (inactive) |
| Cc1ccc(CC(=O)N2CCN(c3ccc([N+](=O)[O-])cc3)CC2)cc1 | 81.7% (inactive) |
| O=C(c1cccs1)N1CCN(c2ccc(Cl)cc2)CC1 | 98.4% (inactive) |
| O=[N+]([O-])c1ccc(CN2CCN(c3ccccc3)CC2)o1 | 116% (inactive) |
| O=C1CCCC(O)=C1C=Nc1ccc2c(c1)oc1ccccc12 | 88.5% (inactive) |
| CCCCCCOc1ccc(C(=O)O)cc1C#N | 92.4% (inactive) |
| CCC(=O)c1ccc(OC(=O)c2ccc(Br)o2)cc1 | 94% (inactive) |
| Cc1cccc2nc(CSc3nc4cc([N+](=O)[O-])ccc4s3)cn12 | 97.2% (inactive) |
| Cc1nc2scc(-c3ccccc3)c2c(=O)o1 | 102% (inactive) |
| C=CCn1c(C)cc(C2=NNC(=NCc3ccccc3)SC2)c1C | 84.2% (inactive) |
| Cc1ccc2c(c1)c1c3n2CCN=C3CCC1 | 109% (inactive) |

| SMILES | viability |
| --- | --- |
| CCNC(=O)COC(=O)c1ccc(-c2nc3ccccc3s2)s1 | 109% (inactive) |
| Cc1ccsc1/C=N/NC(=O)c1ccncc1 | 106% (inactive) |
| O=C(N/N=C/c1cccc2nccnc12)c1ccncc1 | 104% (inactive) |
| O=C(N/N=C/c1ccc[nH]1)c1ccncc1 | 103% (inactive) |
| Cc1ccc(/C=N/NC(=O)c2ccncc2)o1 | 100% (inactive) |
| Clc1ccccc1CSc1nnc([C@@H]2CCCN2)o1 | 98.8% (inactive) |
| Cc1cccc(Cc2cnc(NC(=O)C3=NCCN3)s2)c1 | 85.1% (inactive) |
| C=C[C@]1(C)C=C2CCC3[C@](C)(CCC[C@@]3(C)C(=O)O)C2CC1 (stereo partly drawn) | 100% (inactive) |
| S=C1NC2(CCCC2)N=C1c1ccccc1 | 107% (inactive) |
| Cc1ccc(C)c(NC(=O)COC(=O)c2cc3ccccc3oc2=O)c1 | 112% (inactive) |
| CN1CCC(O)(c2ccccc2)C(C(=O)c2ccccc2)C1 (stereo not drawn) | 70.1% (inactive) |
| Cc1cccc(N2CCN(C(=O)Cn3sc4nc(C)cc(C)c4c3=O)CC2C)c1 (stereo not drawn) | 82.3% (inactive) |
| CCCOC(=O)NC1CCS(=O)(=O)C1 (stereo not drawn) | 93.6% (inactive) |
| O=C(CN1CCN(c2ccc([N+](=O)[O-])cc2)CC1)Nc1ccccn1 | 93.9% (inactive) |
| O=C(Nc1ncccn1)c1ccc([N+](=O)[O-])o1 | 91.3% (inactive) |
| CC(C)(C)c1csc(NC(=O)c2ccccc2O)n1 | 76.7% (inactive) |
| O=C(Nc1nccs1)c1ccc(COc2ccc(Cl)cc2)o1 | 99.7% (inactive) |
| O=C(Nc1nnc(COc2ccc(Cl)cc2)s1)c1ccco1 | 102% (inactive) |
| Cc1csc(NC(=O)c2cc([N+](=O)[O-])cc([N+](=O)[O-])c2)n1 | 90.4% (inactive) |
| Fc1cccc2sc(N3CCCC3)nc12 | 102% (inactive) |
| O=C(CCC1CCCC1)NCc1ccccn1 | 95.9% (inactive) |
| CCN(CC)S(=O)(=O)c1ccc(C(=O)OCn2nnc3ccccc3c2=O)cc1 | 102% (inactive) |
| Nc1ccc(Br)c2cccnc12 | 78.7% (inactive) |
